Assay results taken from PubChem BioAssay (Tox21).
Activity calls are given as the source filed them. Calls follow the shape of the dose curve; as a rule, active = well fitted activation curve with a large enough effect in the repeat runs; inconclusive = weak or mixed curves; inactive = flat fitted curve, though single readings scatter. Non-standard residues stand in square brackets, D forms with d. Residues, ends and D or L forms follow the SMILES beside them. *: point of attachment. Sta = CC(C)C[C@H](N)[C@@H](O)CC(=O)O; Isovaleryl = CC(C)CC(=O)*

Test: Caspase-3/7 induction in CHO-K1 cells by small molecules, qHTS assay (AID 1346980); also: nearly all actives have a fitted effect of over 15% in size
Conditions: CHO-K1 caspase-3/7 induction, Caspase-Glo luminescence, 17 h; series mostly up to 92.4 µM; caspase-3/7 activation: at the top concentration
Excerpt: National Center for Advancing Translational Sciences [NCATS]
NIH Chemical Genomics Center [NCGC]
U.S. Environmental Protection Agency [EPA]
National Institutes of Environmental Health Sciences [NIEHS]
National Toxicology Program [NTP]
Apoptosis is a process of programmed cell death and plays a central role in the development of multicellular organisms. It is a highly regulated process and induces cell death by activating caspases, which are the members of cysteine aspartic acid-specific protease (caspase) family. Caspases involved in apoptosis are classified by their mechanism of action as initiator caspases (caspase-2, -8, -9 and -10) and executioner caspases (caspase-3, -6, and -7). Inhibition of apoptosis results in number of cancers, autoimmune diseases, inflammatory diseases and viral infection. To identify small molecule compounds that induce apoptosis, a homogeneous, luminescent Caspase-Glo 3/7 assay was used. Wild type CHO-K1 cells were used to screen Tox21 libraries for identifying caspase-3/7 activity inducers.
CHO-K1 cells were dispensed at 1,500 per well in 5uL of culture medium into white solid bottom 1536-well plates (Corning Life Sciences, Corning, NY) using a Multidrop Combi (Thermo Scientific, Waltham, MA) dispenser. The assay plates were incubated at 37 C and 5% CO2 for 5hr, and then 23nL of compounds dissolved in DMSO and positive control were transferred using a Pintool station (Wako, San Diego, CA). The assay plates were incubated at 37C and 5% CO2 for 17hr. For caspase-3/7 activity read, 4uL of Caspase-Glo 3/7 reagent (Promega Corporation, Madison, WI) was added to each well of the assay plates using Flying Reagent Dispenser (FRD, Aurora Discovery, San Diego, CA) and incubated the assay plates at room temperature for 30min. The luminescence signal was quantified using a ViewLux plate reader (Perkin Elmer, Shelton, CT).
% is scaled to controls: 0 for no effect and ±100 for the full control effect.

| SMILES | caspase-3/7 activation |
| --- | --- |
| CCC(C)c1nccnc1OC (stereo not given) | -1.22% (inactive) |
| C=CC(=O)OCCOCCOCC | 0.0887% (inactive) |
| C=CCN(CC=C)CC=C | 0.548% (inactive) |
| CC(O)C(CO)C(C)O (stereo not given) | 1.36% (inactive) |
| Cc1nc2ccc(Cl)cc2[nH]1 | -3.98% (inactive) |
| COC(=O)c1ccc(NC(C)=O)cc1OC | 0.544% [at 42.5 µM] (inactive) |
| CCCCCCCOC(C)=O | -0.482% (inactive) |
| CCCCC(CC)COC(=O)CC#N (stereo not given) | 0.394% (inactive) |
| CC1(C)S[C@@H]2[C@H](NC(=O)Cc3ccccc3)C(=O)N2[C@H]1C(=O)O (tested in a mixture with another compound) | 0.0148% [at 42.5 µM] (inactive) |
| CSC(=O)c1cccc2nnsc12 | -0.0276% (inactive) |
| CCC(C)SSC(C)CC (stereo not given) | 1.64% (inactive) |
| C/C=C/C(=O)CCCC | -0.683% (inactive) |
| O=Cc1ccccc1S(=O)(=O)O | 0.0644% (inactive) |
| CC1(C)CC(N)CC(C)(C)N1 | -0.867% (inactive) |
| NCC1CCC(C(=O)Oc2ccc(CCC(=O)O)cc2)CC1 (stereo not given) | 1.04% [at 42.5 µM] (inactive) |
| C/C(Cl)=C/CCl | -0.871% (inactive) |
| CCCCCCCCS(=O)(=O)O | -2.59% (inactive) |
| CCN(CC)CC | -0.0479% (inactive) |
| Cc1ccc2cccnc2c1 | 0.638% (inactive) |
| CCCCC(CC)CCC(CC(C)C)OS(=O)(=O)O (stereo not given) | 0.587% (inactive) |

| SMILES | caspase-3/7 activation |
| --- | --- |
| CCCCOCCCC | 1.25% (inactive) |
| Nc1nc(Cl)cc(Cl)n1 | -1.33% (inactive) |
| CCOC(=O)COc1ccc2c(C)c(CCN(CC)CC)c(=O)oc2c1Cl | -0.135% [at 42.5 µM] (inactive) |
| CCCC(C)C(O)CC (stereo not given) | -0.46% (inactive) |
| CCCCCCCCCCCCCCCCN(C)C | -0.483% [at 8.39 µM] (inactive) |
| CNC(=O)c1c(I)c(NC(C)=O)c(I)c(C(=O)O)c1I | -0.199% [at 42.5 µM] (inactive) |
| CC(C)CC(=O)N[C@H](C(=O)N[C@H](C(=O)N[C@@H](CC(C)C)[C@@H](O)CC(=O)N[C@@H](C)C(=O)N[C@@H](CC(C)C)[C@@H](O)CC(=O)O)C(C)C)C(C)C (Isovaleryl-VV[Sta]A[Sta]-OH) | 1.11% [at 42.5 µM] (inactive) |
| NC(=O)CC[C@@H](N)C(=O)O | -0.569% [at 42.5 µM] (inactive) |
| COc1ccccc1N1CCN(CC(O)COc2cc(OC)c(OC)c(OC)c2)CC1 (stereo not given) | -0.248% [at 42.5 µM] (inactive) |
| CCNC(=O)C(C)OC(=O)Nc1ccccc1 (stereo not given) | 0.0057% (inactive) |
| N=C(N)N | -1.48% [at 42.5 µM] (inactive) |
| CCCC(=O)OC | -1.49% (inactive) |
| CCCCCCCCCCCBr | -0.207% [at 42.5 µM] (inactive) |
| NNC(=O)OCc1ccccc1 | -0.239% (inactive) |
| O=c1c(O)c(O)c1=O | 0.068% (inactive) |
| C=CC(=O)CC | 0.832% (inactive) |
| C=COCCCCO | -1.06% (inactive) |
| CCc1ccc(CC)cc1 | 0.945% (inactive) |
| O=C[C@@H](O)[C@H](O)[C@H](O)CO | -0.314% (inactive) |
| COc1ccc2cc(CCC(C)=O)ccc2c1 | -3.5% [at 42.5 µM] (inactive) |
